Experimental data: the supplement of paper PMC10105736
Unmarked numbers belong to inactive results.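 How the source made its calls: active = MAPPIT score above the 99th percentile of random reference set scores in the same batch; inactive = at or below it.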

How the values were obtained:
Experiment in all cases: MAPPIT interaction score (arbitrary units); higher = stronger binary interaction signal, active = hit call of the paper
msl-2 = conditions: pair source set: Lit-BM-16
nos = conditions: MAPPIT configuration: N-N; pair source set: Curagen_high_conf
msd5 = conditions: MAPPIT configuration: N-N; pair source set: Curagen_low_conf
nSyb = conditions: MAPPIT configuration: N-N; pair source set: DPIM
ninaD = conditions: MAPPIT configuration: N-C; pair source set: screen_4
mod(mdg4) = conditions: pair source set: Lit-BM-16
su(Hw) = conditions: MAPPIT configuration: N-C; pair source set: Lit-BM-16
mwh = conditions: MAPPIT configuration: N-N; pair source set: Curagen_high_conf
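Further: HEK293T cells with Epo stimulation, STAT-responsive firefly luciferase reporter, fold induction versus unstimulated cells divided by the larger fold induction of two negative controls lacking either bait or prey.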

B1: JIL-1 (protein)
chain: MSRLQKQNYEILSGTSTSRLKNHQHPRESESLAYEEPDQMVRNHLNGQLVANGNGKTRKNSNSETMTNGKKSKLNTEGSGSGSGKTLNYNNNNNNNNSISATNGQYTNSSSKTTSASARDYTYRETISPPTPPSPPTTNVADIVCISDAESEDGRDPEREYYDQDMEEDEPNGIEIDESSSSLSKAKSNNAAAAAAAAAAAAAAAASKASSSTTPSYAMPTSNSTPLDLDNEAHQRDLEAVTDLKYYVKLYSDEAVSLNDFKIIRVLGTGAYGRVFLVRKLTRHDAGKLYAMKVLNKITVVQKRKTAEHTKTERVVLEAIQRNPFLVSLHYAFQSSSKLYLVLDFANGGELFTHLYHSENFEESRVRVYIAEVVLALEQLHQLGIIYRDIKLENILLDGEGHIVLSDFGLSKILTAENEYRAHSFCGTLEYMAPEIIRTGPPGHDSAVDWWSVGVLTFELLTGASPFATSDGQVQQSEISRRIQKEQPMIPSSFSANARDFVLKMLEKNPKRRLGGNHRDASEIKEHPFFNGINWQELRTKRRKAPYKPTLTAEDDVQNFSNEFTDQVPEDPECDAPPSRIRLFRGYTYVAPEHLEQMRRDNHCEIQYFNTGLQNIPCRPDDLELGTRTSNGAYGTCHFVVDSSTDLVFLAKIIPLSKFRPSEVDALISCALDTTNHKNIVSYHGTFREKCETWIVMEYLSGPELTASIRMDEDSCREIFLQLVMAVRHIHSKHFIHGDLKPENIMFENREDRTVKLIDFGSACYNNRFKSWKDKPRYTLDYAPPEMLADANLVTYSPAVDIYGLGATLYTMLVGHRPYRQNEDDVDHSAAAHHELRKRMRRGTFNQRSMRWESASPAFRHLVSWCLQRDPADRPTLSDILDSEWLQYGSNDPDVDIILPQQMVVDLSEDTMEQPTGGMFDDQQQLEFMHDKSAEDEGITLVSEPMDTTVATHESRRNAAAFSSVVAPTTDDEIVHERFDPAFEVQADFYGFDENAPPLPLPEEYYSELPLPEEDRQYIPPPPALIPVEPETTFRRPRTRQQRRTESQLVQPVSVATYEDSKASLRVLMQQLPPPGDNVVARIPKRTHRVVRTLPPTFGTTKREENFYGFSKTAISWRKTRASWRHFCLLINGVQQVLKVRFKKARRVYCLPHIKEEKLDHAYEKPLTFPRPKAQLKRTKREPKVPRPPTRVQPERARAMRQLYQFQ
B1 was tested. Which MAPPIT interaction score (msl-2; MAPPIT configuration: N-C) did it give?
The MAPPIT interaction score was 0.534.

And the MAPPIT interaction score (msl-2; MAPPIT configuration: N-N)?
Its MAPPIT interaction score is 0.0488.

B2: 128up (protein)
chain: MSTILEKISAIESEMARTQKNKATSAHLGLLKAKLAKLRRELISPKGGGGGTGEAGFEVAKTGDARVGFVGFPSVGKSTLLSNLAGVYSEVAAYEFTTLTTVPGCIKYKGAKIQLLDLPGIIEGAKDGKGRGRQVIAVARTCNLIFMVLDCLKPLGHKKLLEHELEGFGIRLNKKPPNIYYKRKDKGGINLNSMVPQSELDTDLVKTILSEYKIHNADITLRYDATSDDLIDVIEGNRIYIPCIYLLNKIDQISIEELDVIYKIPHCVPISAHHHWNFDDLLELMWEYLRLQRIYTKPKGQLPDYNSPVVLHNERTSIEDFCNKLHRSIAKEFKYALVWGSSVKHQPQKVGIEHVLNDEDVVQIVKKV
With B2 as the binder, how does the MAPPIT interaction score (nos) read?
The MAPPIT interaction score was 0.2.

B3: lobo (protein)
chain: MPKVLFQKYKKVVSNIDPSRYSAKFKEIDEQRRSQGSESDFADEMEGEFEAEMEEMGSSEFSLSEGEPSLNIGKIDLSFPETVEEFENSPQCYPPSYYTLSPKERLLLLYAENFRKQLVLSYPKRRAMVLALPNECKVQKFVCTTIRPTAFIYTQLISSVEEIAKFVADFIQYEPLQDPINLPNRLISPETLLRKRKGNSYEMATLLVSMLIGAGHPALVVSGVAREETILNDQLAVPYPYPIVEVEVEEVKPKVEKPGQKYKLRGLPDLKSHLEEDMAEVHRQKEAEEKRIQDEIIRKQMEDLELLAVDRYHYRRSHAWVVIINNAPWSVKPKTTYTDVNGDVVEAPPTAIFIEPSTGFICETGCKQYILVDSIWNEYNYYVCKQKHQRVSELRWDLRDTKDWEHMLPGEPPEMRIYKMASDENVADEERDISEEKHLDCIGSWVERLHIGLADFEQRFPSSEKKIQYKGAIHERFSPYSQRDGKVMQLTIFNNDECTIPKVRYEYYENRSDLMRHVKYTYATDQFEEIFNKGRNDSLKSIEYFSDPSQQRKVHFFSASRIDSLELMVVEPGSLILHYKDRSDKCWYKEFEFTPAGNVLKKVTEKFLKASANDVCSNDIATRTFLFQQNKIVLKFHYTFGALTATVVEFTKPPRPDYGKELIYDEKLTKIYKANPLDPTRTNLELYRLLCEQLQYEDHLRKNFEKIFEDINNVFDLRKSEKAEPKLKFSIFDPLRNGAARAIRMRQFEEEEELKKEIASKPADFLAPYLVPYKHQEELTPEQSQNAYNACLNDLKSRFVSLLNNLQRHYEDLTSESKSLNRFLNKFENQFNNYDYKRLVQQSKDLELNKRMVQQRLTLTHEESQKKYEVVKNSLLKDPRLNFKKDDLARRASETSK
For B3, which MAPPIT interaction score (msd5) is on record?
The MAPPIT interaction score was 2.32.

B4: Snap25 (protein)
chain: MPADPSEEVAPQVPKTELEELQINAQGVADESLESTRRMLALCEESKEAGIRTLVALDDQGEQLDRIEEGMDQINADMREAEKNLSGMEKCCGICVLPCNKSQSFKEDDGTWKGNDDGKVVNNQPQRVMDDRNGMMAQAGYIGRITNDAREDEMEENMGQVNTMIGNLRNMALDMGSELENQNRQIDRINRKGESNEARIAVANQRAHQLLK
B4 was tested. Which MAPPIT interaction score (nSyb) did it give?
Its MAPPIT interaction score is 0.399.

B5: CG5382 (protein)
chain: MGLCKCPKRLVTNQFCFEHRVNVCEHCMVQSHPKCIVQSYLQWLRDSDYISNCTLCGTTLEQGDCVRLVCYHVFHWDCLNARQAALPANTAPRGHQCPACSVEIFPNANLVSPVADALKSFLSQVNWGRNGLGLALLSEEQSSSLKAIKPKVASQAAVSNMTKVHHIHSGGERERTKPNGHDAVSPHSVLLMDAFNPPSAGDYASSRRPLLPRQSPIGGTDRDDNKYQRRTPAELFSRWTRRFYAPSSRPPWRRTWFLVTAGILAFVLFVYLMAWLGRGGSDAVDEGWNNPNPQPNHYE
Which MAPPIT interaction score (ninaD) does the source give for B5 here?
Its MAPPIT interaction score is 0.641.

B6: Cp190 (protein)
chain: MGEVKSVKVDNWGVFFLQKLQNFFNKTDYCDLTLQFRDNSQLKVHRLVLSACTDYFNVLEQTCEIVDDALIMPNEFQADVVVPIVNFMYTGTLEFELKMYGKLLRTAKEMNMTVLLKLLEAHRRTMENVNRQQRPPSPKGIRRRTVGQPSSGLPQQRVLGPSPQSRNVATPIAQRANTQRGSTGNTMSRTSGGSNRSPYGDSSNVKQEPTSPFEQLRKGYNNNKRPAQTSLLSPPSKKPSLEEVKEFAEQQRMRKQIAAEYGDNDPEYDGGMLYDDVHAGDDDDDDMPPQPSTSKQQSPQGTQTQLEHGSTTIILKQDSPSQTPTIIVKDSSNAKLNHTKIIAEVLRQYPHIVKGHKNIKLKIMPNTPAAPTEKSAPATVKPPANQSSATTSPHKKLHVSFKADKSTPLITAQQKAASSQQKSGTSQTTGNQGTGANPPANTAAAQKRRIDSKTMHALIAQGAENTTGPWLCLRCGVNGRPISIPSYRGFRRHLINTHKETIDPALCEHCGWRSVNNRELHFHMYMEHQTKSLLYTFAECALCNQSYRTKGELEAHINEVHTDDNKQQCIYCNKVFEQELQLYRHMKSYHKEQALEDGIIDETDEEFLGSQDEEEEAEGDEEQEPEQTGKVRILSDISLPATSAITVQQAQQEQLQEEDVEQVQQEVKFVGADGNEVELTDEQRKEILSQLNQQQAGATAGGVVMVLSEPEAEHVKQETDEKSLAGTEEEYDDSQIYSELGAADSVESAKKNIADESKESIDNLEWAENLIAESEEQSNKEPKSDKPRDDISEKLKELTGDWTEDENDDDVDDKPATAELASELANKDPEPTVHEEEDDIDLALQSLHKGPEEATEEKASEESVTSADDAVDAVPNINSQPEKMDVDSEAADEKASKAEVQIKKEAELENDQEEFIKEDSPIPHSDSVAELREAVTASEGEDDVHLEADNIRKELLDELIAEAEKPDQEKDIVQSEENATTEALDRSVTDEDDLVPPTQVSTEQMEIDEPAAEKAAENNEDTRTADEKEAVEDKPNQTQDVTTAEKPTLESAKAGDEATSGEAASVDKVKSLISEWGDDDEDEDENGVSAAAKEEL
For B6, which MAPPIT interaction score (mod(mdg4); MAPPIT configuration: N-C) is on record?
Its MAPPIT interaction score is 2.63.

And the MAPPIT interaction score (mod(mdg4); MAPPIT configuration: N-N)?
The MAPPIT interaction score was -0.119.

What about the MAPPIT interaction score (su(Hw)) of the same binder?
Its MAPPIT interaction score is -0.381.

B7: mRpL13 (protein)
chain: MSIAKRVQQWATFARTWHIYDCTWQNPFESAKLVKTHLLGLQKPIYHPMNDCGDHVVLINTREIALPGDEWVKRVYFHHTGYPGGASWTLAWQLHEKDPTMVMKKAVYNSMRGNLQRRHTMQRLHLFADDQVPEEILQNVTNQIRTPRSIPQRLDHIDKETLENFPNIMDYPKDYILR
With B7 as the binder, how does the MAPPIT interaction score (nSyb) read?
The MAPPIT interaction score was -0.207.

B8: eIF3c (protein)
chain: MSRFFANGSESESESSEEEIQATNFNKASAFQFSDDEEEVKRVVRSTKEKRYENLTSIIKTIRNHKKIKDIPNTLSSFEDLTRAYQKALPVISKEENGITPRFYIRCLAELEDFINEVWEDREGRKNLSKNNSKSLGTLRQKVRKYIKDFEDDLSRFREAPDQESEAEDEVVALESDGGDAGDDSDAGVKPTEAVPKAVKSAPAKAAPADDDDSDDSIDWDSDSESETESSDDENQYQNMRERFLKRTTEKEEKDDDKRKDKRKEQKTKIRKRAEDDEDGEWETVVKGHVVEKPKMFEKDAEIDVPLVLAKLLEIMSARGKKRTDRRLQIDLLFELRDISDQHNLGTAVSVKIHFNIISAIYDYNQKISEPMKLEHWALLLEVMQSMMKLLLANADIIMSESVAEEHEEYATSPFYVRGCPLAAVERLDDEFVKLLKECDPHSNDYVSRLKDEVNVVKTIELVLQYFERSGTNNERCRIYLRKIEHLYYKFDPEVLKKKRGELPATTSTSVDVMDKLCKFIYAKDDTDRIRTRAILAHIYHHAMHDNWFQARDLVLMSHLQDNIDAADPATRILYNRMMANLGLCAFRQGNVKDAHHCLVDLMVTGKPKELLAQGLLPQRQHERSAEQEKIEKQRQMPFHMHINLELLECVYLVSAMLLEIPYIAAHEFDARRRMISKTFYQQLRSSERQSLVGPPESMREHVVAAAKAMRCGNWQACANFIVNKKMNTKVWDLFYESDRVREMLTKFIKEESLRTYLFTYSNVYTSISIPSLAQMYELPVPKVHSIISKMIINEELMASLDDPSETVGMHRSEPSRLQALAMQFVDKVTNLVDVNEKVFDMKQGNFFQRGNMGNRGDRGYNRNQNNQGGNWLGQRRDRNNRNRNQRGHHKNNQDRQQQQQQQVQTIDEE
For B8, which MAPPIT interaction score (nSyb) is on record?
The MAPPIT interaction score was 0.214.

B9: vilya (protein)
chain: MAKSQAGQTVEPEASKLWIHCNSCCALFCDKKHTFFLLACHHVFCERCVKVSAGRTPSDAPIFECSTCRRSVRGRQLTNSMPNHFKQLFHPEPFTIGNDFVETFQRGNHRHFDKYKERKELEMDKLFKDIEVAKSVCQKRFLEAQMLRVERKKLMQRSRYIKAEVANRKAEMHRMAQAYRSRSLTSQSSSSAQRSARGRPRGRGTATQSSSRRRSTESAKRQQITSFIHPPNNSFDL
B9 was tested. Which MAPPIT interaction score (mwh) did it give?
The MAPPIT interaction score was 0.602.
